From PubChem BioAssay AID687001 (Broad Institute, 2013)
Measured potencies and affinities stand elsewhere. A number with no mark means an inactive call.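 Rule for the calls: active = signal-lowering compounds whose fitted half-maximal concentration is at or below twice the top tested dose in every run; inconclusive = runs disagree, flat 30 to 70% inhibition, or poor curve fit; inactive = the rest.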

Biological target: Protein S100-A4 (Homo sapiens) (UniProt P26447)
Assay: human S100A4 peptide interaction inhibition curves – biochemical, fluorescence polarization, cherry-picked hits, dose response (AID 687001);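 note: 0% = DMSO neutral control wells and -100% = TFP positive control wells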
Details: FP, S100A4/TAMRA-myosin IIA peptide binding; series mostly up to 11 µM; activity change, negative = inhibition: at the top concentration

Sequence of Protein S100-A4 (Homo sapiens) (P26447 whole entry, looked up): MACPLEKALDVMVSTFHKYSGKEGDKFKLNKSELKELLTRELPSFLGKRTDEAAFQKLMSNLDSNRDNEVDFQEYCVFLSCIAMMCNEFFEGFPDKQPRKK

Structure (SMILES) | activity change, negative = inhibition
O=C(C[C@@H]1CC[C@@H](NC(=O)Cc2cccnc2)[C@H](CO)O1)Nc1ccc(-c2ccccc2)cc1 | 0.256%
COc1ccc(C)cc1NS(=O)(=O)c1ccc2c(c1)N(C)CCO2 | -2.05%
CC(=O)c1c(C)[nH]c(C(=O)OCc2csc(CC(=O)Nc3ccccc3C)n2)c1C | 8.31%
CC(=O)N1c2ccc(S(=O)(=O)N3CCC(C(=O)Nc4ncccc4C)CC3)cc2CC1C (centres undefined) | 0.699%
Cc1cccc(NS(=O)(=O)c2c(C(=O)N3CCOCC3)c(C)n(C)c2C)c1C | -2.74%
Cc1ccc(NC(=O)COC(=O)c2ccccc2F)cc1S(=O)(=O)N1CCCCC1 | 5.19%
Cc1oc(-c2ccccc2Cl)nc1CSCC(=O)O | 6.41%
Cc1ccc(N(C)S(=O)(=O)c2cccc(C(=O)NCCCN3CCCC3=O)c2)cc1 | -2.52%
C[C@@H]1CN([C@H](C)CO)C(=O)Cc2cc(NC(=O)CCN3CCOCC3)ccc2O[C@H]1CN(C)Cc1ccc2c(c1)OCO2 | -0.504%
CN1c2ccc(-c3ccccc3)cc2[C@@H]2[C@@H](CCN2C(=O)c2ccccc2)[C@H]1CO | 12.3%
CN(C)S(=O)(=O)c1ccc(Cl)c(C(=O)NNC(=O)Cn2ccc(C(F)(F)F)n2)c1 | -0.517%
Cc1cccc(S(=O)(=O)N2CC[C@@H]3[C@H](CO)Nc4ccc(C#Cc5ccc(F)cc5)cc4[C@@H]32)c1 | 18.8%
C[C@H](CO)N1C[C@H](C)[C@H](CN(C)Cc2ccccc2)Oc2c(NC(=O)CCCCCC(=O)Nc3ccccc3N)cccc2C1=O | 10.4%
CC(C)n1nccc1N(Cc1ccc(C#N)cc1)S(=O)(=O)c1ccccc1 | -2.67%
COC(=O)[C@@H]1[C@@H](CO)[C@@H]2Cn3c(ccc(-c4ccccc4)c3=O)[C@@H]2N1C(=O)CC1CC1 | 7.03%
CCCN1CCN(CCCNC(=O)C(CC)n2nc(C)c3sc4ccccc4c3c2=O)CC1 (centres undefined) | 5.91%
CCC(=O)Nc1ccc2c(c1)OC[C@H](C)N(C(=O)CC1CC1)C[C@H](C)[C@H](OC)CN(C)C2=O | 0.814%
O=C(CC1C[C@H](C(=O)N2CCCCC2)[C@@]2(CCc3ccccc3)c3[nH]c4ccccc4c3CCN2C1=O)NCCC1=CCCCC1 (some centres undefined) | -5.01%
Cn1c2ccccc2c(=O)c2ccc(C#Cc3ccc(N)cc3)cc21 | 35.4%
Cc1ccc(S(=O)(=O)Nc2ccc(O)c3ccccc23)c(C)c1 | -13.5%

Structure (SMILES) | activity change, negative = inhibition
Cc1nn(-c2ccccc2)c(N)c1N=O | 1.54%
CCOc1ccc(C(=O)NC2CCN(C(=O)Nc3ccc(F)cc3)CC2)cc1 | 2.33%
COc1ccc(C#Cc2ccc([C@H]3[C@H]4CN(C(=O)Nc5ccccc5)CCCCN4[C@H]3CO)cc2)cc1 | 21.1%
O=C(O)[C@@H]1[C@@H](CO)[C@@H]2Cn3c(ccc(/C=C/c4ccccc4)c3=O)[C@@H]2N1C(=O)C1CCCC1 | 4.43%
CCCCn1c(O)c(/C=C2\C=Nc3ccccc32)c(=O)[nH]c1=O | 19%
C[C@H](NC(=O)C[C@H]1C[C@@H]2c3cc(NC(=O)CN(C)C)ccc3O[C@@H]2[C@H](CO)O1)c1ccccc1 | 8.25%
Cc1ccc(C2CC(=O)NC(SCCC(C)C)=C2C#N)cc1 (centres undefined) | -5.51%
CCN1C(=O)[C@H]2[C@@H](c3ccc(-c4ccc5c(c4)OCO5)c(OC)c3)N[C@@](C)(C(=O)OC)[C@H]2C1=O | -4.5%
O=c1[nH][nH]c(=O)c2nc(Nc3ccccc3)ncc12 | -0.695%
CCOc1ccc(N2CC(C(=O)NNC(=O)c3ccc(Br)cc3)CC2=O)cc1 (centres undefined) | 1.89%
CC=Cc1ccc2n(c1=O)C[C@@H]1N[C@H]2[C@H](C(=O)NC2CCCCC2)[C@H]1CO (mixture of isomers) | -2.91%
C[C@H](CO)N1C[C@H](C)[C@H](CN(C)C)Oc2cc(C3=CCCC3)ccc2S1(=O)=O | 3.56%
CO[C@@H]1CN(C)C(=O)c2ccc(NC(=O)c3ccc4c(c3)OCO4)cc2OC[C@@H](C)N(Cc2ccc3c(c2)OCO3)C[C@H]1C | 3.91%
C[C@@H]1CCCCO[C@@H](CN(C)C(=O)C2CCCCC2)[C@@H](C)CN([C@H](C)CO)C(=O)c2cc(NC(=O)Nc3cccc4ccccc34)ccc2O1 | 8.36% [at 10 µM]
CC(C)OCCCNC(=O)c1ccccc1NC(=O)C1=CSCCO1 | -5.74%
O=S(=O)(CCS(=O)(=O)c1ccccc1)c1ccccc1 | -3.72%
CO[C@H]1CN(C)C(=O)c2cc(NC(=O)Nc3ccc(C(F)(F)F)cc3)ccc2OC[C@H](C)NC[C@H]1C | 2.47%
CCc1nn2c(=O)cc(COc3ccc(NC(=O)c4ccco4)cc3)nc2s1 | 27.9%
Cc1cccc2c(CC(=O)Nc3ccccc3)noc12 | -11.4%
